# Compound activity from PubChem.
# Sampled rows, rich in hits. Any-hit rate of the full collection: about 17%.
# DT40 TDP1 no CPT: qHTS for Inhibitors of human tyrosyl-DNA phosphodiesterase 1 (TDP1): qHTS in cells in absence of CPT | Potency, µM (doses to about 46.2 µM), for the others: at the highest dose activity change, negative = growth inhibition, hits mostly inhibitors | DT40 Tdp1-/- hTDP1 cells, no CPT, ATP luminescence, 48 h | hit rate 15% among 420,000; further: on the % scale 0 is the no-effect control and ±100 the full control effect; nearly all actives have a fitted effect of over 55% in size
#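 Luminescent ATP content (CellTiter-Glo) served as the growth readout. Knockout chicken DT40 cells expressing human TDP1 were exposed to compounds without camptothecin for a minimum 48 hr at 37 °C.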
# ATXN viability: cell viability loss in ATXN counter-screen; S2 cells (HEK-293 line with an ATXN2-luciferase reporter) viability, CellTiter-Fluor protease fluorescence, 24 h; Potency, µM (top dose mostly 56.7 µM), usual class: cytotoxic; hit rate 0.49% among 400,000; further: nearly all actives have a fitted effect of over 40% in size
# ATXN2 expr inh: inhibitors of ATXN2 expression; HEK-293 ATXN2-luciferase reporter, luminescence, 24 h; Potency, µM (highest dose often 57 µM), without a hit: top-dose activity change, negative = inhibition, most hits filed as inhibitors; hit rate 0.72% among 360,000; further: on the % scale 0 is the no-effect control and ±100 the full control effect; nearly all actives have a fitted effect of over 55% in size
#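 ATXN2-luciferase reporter cells (luciferase flanked by upstream and downstream ATXN2 gene portions) were treated 24 h at 37 °C with compounds at up to 57 uM. SteadyGlo luminescence gave expression; GF-AFC fluorescence gave viability.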
# TDP1 cell CPT: growth inhibition of DT40 Tdp1-/-;hTDP1 cells with camptothecin (screen for TDP1 inhibitors) | chicken DT40 Tdp1-/-;hTDP1 cells + 20 nM CPT, ATP luminescence, 48 h | Potency, µM (series often up to 46.2 µM), inactives show top-dose activity change, negative = growth inhibition, most hits filed as inhibitors | hit rate 12% among 420,000; further: on the % scale 0 is the no-effect control and ±100 the full control effect; nearly all actives have a fitted effect of over 55% in size
#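 Cell growth measured by CellTiter-Glo luminescence after a minimum 48 h, 37 C compound exposure with 20 nM CPT in Tdp1-knockout DT40 cells stably expressing hTDP1, seeded 400/well; qHTS titration format.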
# TGFb SMAD3 inh: inhibitors of TGF-b signaling; AID 588855; Potency, µM (series often up to 46.1 µM), inactives show at the highest dose activity, negative = inhibition, hits mostly inhibitors; HepG2 CAGA-GFP TGF-b/SMAD3 reporter, GFP fluorescence, 18 h; TGF-beta stimulated, 500 pg/mL final; hit rate 1.2% among 410,000; further: on the % scale 0 is the no-effect control and ±100 the full control effect; nearly all actives have a fitted effect of over 65% in size
#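 First, reporter cells (HEPG2 CAGA-GFP) rested 2 h at 37 degrees C. Next, compounds were pinned in and TGF-beta added to 500 pg/mL final. After 18 h, GFP was imaged per cell and summed per well.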
# HepG2 viability: HepG2 cytotoxicity, counter-screen for TGF-b inhibitors; HepG2 CAGA-GFP viability, ATP luminescence, 18 h; Potency, µM (titrated, usually from 46.1 µM), for the others: at the highest dose activity change, negative = cytotoxicity, usual class: cytotoxic; hit rate 0.76% among 410,000
#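 CellTiter-Glo luminescence gave cytotoxicity after 18 hours at 37 degrees C. The cells were HepG2 CAGA-GFP in 1% FBS DMEM, stimulated with 500 pg/mL TGF-beta after compound addition. %Activity was normalised to no-cell wells (complete cell-killing) and DMSO (no toxicity), and curves were fitted and classified.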
# * hit, by the source's call; i = inactive; ? = inconclusive; nt = no result given; [ ] = another dose, or the depositor's remark. The call rests on the fitted dose curve; in most records, active means well fitted curve in the direction sought with a large enough effect; inconclusive means small, poorly fitted or top-dose-only effect, or another doubt; inactive means no such curve, though single readings can be large; an effect the other way counts as inactive or inconclusive. Potency means the concentration at half of the fitted maximal effect.
SMILES,DT40 TDP1 no CPT,ATXN viability,ATXN2 expr inh,TDP1 cell CPT,TGFb SMAD3 inh,HepG2 viability
CCCN(CC(=O)Nc1ccccc1OC)C(=O)c1ccc(S(=O)(=O)Nc2ccccc2)cc1,?,i,-7%,?,-10%,9%
Cc1ccccc1-c1ccc2ncnc(NC3CC3)c2c1,?,nt,nt,16µM*,nt,nt
CCOC(=O)c1cnc2ccc(Cl)cc2c1NCCN(C)C,?,i,-12%,-3%,3%,-6%
N#CCc1c(C#N)c(N)nc(N2CCN(c3ccc(F)cc3)CC2)c1C#N,?,i,-8%,?,-21%,-8%
CC1CCC(C(C)(C)O)CC2=C1CCC2C (stereo unspecified),18%,nt,nt,2%,nt,nt
Cc1csc2nc(O)c(C(=O)NCCC3=CCCCC3)c(=O)n12,7.3µM*,i,1%,15µM*,4%,-1%
COc1ccc(NC(=O)N2CCN(S(=O)(=O)c3ccc4c(ccn4C)c3)CC2)cc1OC,-3%,i,-3%,-17%,?,-10%
O=C(NCCCN1CCN(c2ccccc2F)CC1)c1ccc2nc(Cc3ccccc3)oc2c1,26µM*,nt,nt,?,?,-43%
O=C(CSc1nnc(-c2ccc(Br)cc2)n1-c1ccccc1)c1ccccc1,4.1µM*,nt,nt,7.3µM*,-19%,0%
Cc1ccc(-c2noc(CCCC(=O)N3CCOCC3)n2)cc1,-29%,?,-12%,-22%,2%,-21%
CCOc1ccc(-c2nnc(-c3ccncc3)o2)cc1OCC,?,i,0%,-9%,-1%,-13%
Cc1cc(Br)ccc1NC(=O)CCNS(=O)(=O)c1cccc2nonc12,?,i,-12%,-26%,0%,-21%
C=CCNC(=O)Cc1ccc(S(=O)(=O)N2CCOCC2)s1,-8%,?,nt,-2%,22%,-20%
O=C(CCCOC(=O)c1ccc(O)cc1O)c1ccc(Br)cc1,23µM*,i,?,?,?,-18%
O=C(CCCN1C(=O)/C(=C/c2cccs2)SC1=S)Nc1ccccn1,?,?,?,?,-18%,-57%
CCC1=C(OC(=O)N(CC)CC)N2C(=O)OC(=NCC3CC3)[C@]2(Cc2ccccc2)[C@H]2C1=CC[C@H]1C(=O)N(C)C(=O)[C@H]12,18µM*,?,-15%,18µM*,-10%,-19%
COc1cccc(C(=O)NCC2CCN(c3ccc(S(=O)(=O)N4CCOCC4)cc3)CC2)c1,?,i,3%,?,-8%,-19%
Cc1ccc(Cl)cc1N1CCN(C(=O)CCCn2c(=O)c3cccn3c3cccnc32)CC1,29µM*,?,nt,?,?,-32%
O=[N+]([O-])c1cccc(N=NNc2cccc([N+](=O)[O-])c2)c1,18µM*,i,nt,?,3%,-1%
CCN(CC)S(=O)(=O)c1ccc(O)c(NC(=O)c2cc(-c3cc(OC)c(OC)c(OC)c3)nc3ccccc23)c1,21µM*,i,-28%,?,?,6%
O=C(CSc1nc2ccccc2c(=O)n1-c1ccccc1)N1CCCc2ccccc21,?,i,-12%,-1%,7%,-4%
Cc1nn(Cc2c(F)c(F)c(F)c(F)c2F)c(C)c1NC(=O)c1c([N+](=O)[O-])cnn1C,12µM*,i,-7%,13µM*,-11%,-2%
CC(C)S(=O)(=O)c1csc(NC(=O)Nc2ccc(Cl)cc2)c1,12µM*,?,-19%,7.3µM*,?,-32%
CCc1ccccc1NC(=O)CNC(=O)c1ccccc1OCc1c(C)noc1C,-21%,i,-5%,-6%,-7%,-9%
C(=N\N(Cc1ccccc1)c1ccccc1)/c1cccnc1,3%,i,-28%,5%,?,-12%
SMILES,DT40 TDP1 no CPT,ATXN viability,ATXN2 expr inh,TDP1 cell CPT,TGFb SMAD3 inh,HepG2 viability
COc1ccc(C(C)=O)cc1CSc1nnc(-c2ccc(Cl)cc2)n1-c1ccccc1,13µM*,i,-11%,13µM*,-20%,-20%
CN(C)Cc1ccccc1-c1cc(NC2CC2)ncn1,2%,nt,nt,-8%,nt,nt
CCOC(=O)[C@]12CCC=C1N(Cc1ccc3c(c1)OCO3)C(=O)[C@H](CC(=O)NCCCOC)C2,-27%,i,10%,-10%,nt,nt
CCCN1CNc2c(c(=O)[nH]c(=S)n2CCc2ccccc2Cl)C1,11µM*,nt,nt,?,nt,nt
COc1cnc(N(C)C)nc1Sc1cccc(Cl)c1,?,i,-11%,?,0%,-19%
O=C(Cn1ncc2c3ccccc3n(Cc3ccc(Cl)cc3)c2c1=O)NCCC1=CCCCC1,-3%,i,12%,4%,1%,6%
CCOC(=O)[C@H]1[C@H]2COc3ccc(Br)cc3[C@@H]2N2C(=O)CN(Cc3ccc(Cl)cc3)C(=O)[C@@]12C,?,i,11%,18µM*,0%,-3%
COc1ccc(NS(=O)(=O)c2ccc(O)c(NC(=O)c3ccc(S(=O)(=O)N4CCCCCC4)cc3)c2)cc1,?,?,-8%,-25%,-9%,-25%
COc1ccccc1C(=O)OCc1c(-c2ccccc2)ncc2ccccc12,?,?,?,16µM*,?,-28%
Cc1ccccc1OCCOC(=O)c1ccc(S(=O)(=O)N2CCCC2)cc1,3%,i,10%,-4%,-1%,-9%
Cc1ccc(CN2C[C@H](Sc3ccccn3)C[C@H]2C(=O)Nc2ccc3sc(C)nc3c2)c(C)c1,-16%,i,nt,20%[9.04 µM],nt,nt
COc1ccc(OC)c(NC(=O)Nc2nnc(COCCO)s2)c1,0%,i,13%,-24%,1%,-20%
S=c1[nH]nc(COc2ccccc2)n1-c1ccc(Cl)cc1,23µM*,?,16%,14%,-6%,4%
CC(=O)N1CC(=O)N=C1SCC(=O)Nc1nc(-c2ccccc2)c(-c2ccccc2)s1,13µM*,i,-13%,18µM*,-5%,6%
Cc1oc(=O)c(NC(=O)c2cccc(Cl)c2)cc1C(=O)c1ccccc1,21µM*,?,-23%,29µM*,?,0%
